A number with no mark means an inactive call. Records with an inconclusive call do not appear. Active and inactive are the calls of the source. Unless noted, calls come from the whole dose curve; as a rule, active = well fitted curve in the direction sought with a large enough effect in the repeat runs; inconclusive = weak or mixed curves; inactive = no such curve, though single readings can be large; an effect the other way counts as inactive or inconclusive.

Here are results for 31 molecules from PubChem BioAssay (Tox21).

Experiment [1] concerns the target Estrogen receptor (Homo sapiens) (UniProt P03372). The experiment is described as follows: qHTS assay to identify small molecule antagonists of the estrogen receptor alpha (ER-alpha) signaling pathway using the BG1 cell line in the presence of 0.1 nM 17-beta-estradiol (AID 1259244). Note: nearly all actives have a fitted effect of over 50% in size. Note: potency is the fitted concentration of half-maximal effect. An outline of the steps:
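Antagonist mode: compounds in DMSO are pinned onto VM7Luc4E2 reporter cells, 0.1 nM final 17beta-estradiol is added, and after 22 h at 37C luciferase luminescence is measured with ONE-Glo.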
Background: Quantitative high-throughput screening tests each substance at several concentrations.

The nature of experiment [2]: qHTS assay to identify small molecule HDAC inhibitors (AID 1259364). For activity change, negative = inhibition: top concentration of the series differs between compounds. Note: potency is the fitted concentration of half-maximal effect.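 Note: wild-type HCT-116 cells with endogenous class I/II HDAC activity; nearly all actives have a fitted effect of over 45% in size.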 In a few lines: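 Cells (HCT-116, wild type) are seeded at 1,500 per well, incubated overnight, treated with compound in DMSO for 2 hr, then developed with HDAC-Glo I/II reagent for 30 min at room temperature.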
Experiment [3] in a line: qHTS assay to identify small molecule HDAC inhibitors - cell viability counter screen (AID 1259365). Note: series mostly up to about 92 µM; nearly all actives have a fitted effect of over 50% in size. In a few lines:
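Wild-type HCT-116 cells, 1,500/well, cultured overnight, then compound-treated 2 h at 37 C. Viability measured as ATP luminescence with CellTiter-Glo after 30 min at room temperature.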

Experiment [4] in a line: qHTS assay to identify small molecule antagonists of the sonic hedgehog signaling (Shh) pathway - cell viability counter screen (AID 1259367). Note: nearly all actives have a fitted effect of over 55% in size. Note: potency is the fitted concentration of half-maximal effect. In a few lines: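 Tox21 library chemicals were tested on a Gli1-Luc NIH/3T3 clone (2,000 cells/well) stimulated by conditioned medium; viability was quantified as fluorescence from CellTiter-Fluor reagent added at 23 hr.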
Experiment [5] can be described thus: qHTS assay to identify small molecule agonists of the sonic hedgehog signaling (Shh) pathway (AID 1259368; calls by dose curve;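 note: NIH/3T3-derived 3T3Gli1-Luc cells carrying a stable Gli1-driven firefly luciferase reporter; series mostly up to about 92 µM; nearly all actives have a fitted effect of over 15% in size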). An outline of the steps:
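Cells of a mouse NIH/3T3 clone stably expressing luciferase under the Gli1 transcriptional response element are exposed to test chemicals for 24 hr at 37 C. Pathway activation is detected as a rise in luminescence.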

Experiment [6] is described as follows: qHTS assay to identify small molecule agonists of the sonic hedgehog signaling (Shh) pathway - cell viability counter screen (AID 1259366). Note: nearly all actives have a fitted effect of over 50% in size. Note: potency is the fitted concentration of half-maximal effect. An outline of the steps: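 NIH/3T3-derived Gli1-Luc reporter cells, 2,000 per well, received compound after 4 h and were treated about 23 h at 37C. Viability measured in the same wells by CellTiter-Fluor fluorescence after 1 h.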

Experiment [7] can be described thus: qHTS assay to identify small molecule antagonists of the sonic hedgehog signaling (Shh) pathway (AID 1259369; calls by dose curve; note: nearly all actives have a fitted effect of over 45% in size; note: potency is the fitted concentration of half-maximal effect). In a few lines: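 Cells are plated and held 4hr at 37 C, compounds (DMSO) are pinned in, conditioned medium is added to stimulate the pathway, and after 24hr luciferase reagent is added for 30min before luminescence is read.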
Experiment [8] addresses Estrogen receptor beta (Homo sapiens) (UniProt Q92731). The experiment is described as follows: qHTS assay to identify small molecule agonists of the estrogen receptor beta (ER-beta) signaling pathway (AID 1259377; active = well fitted activation curve with a large enough effect in the signal ratio in the repeat runs, not every such curve was filed as active; the % refers to the signal ratio). In a few lines: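 ER-beta-UAS-bla HEK293T cells in medium with 2% charcoal-stripped FBS were exposed to compounds for 16 h at 37C. Beta-lactamase reporter activity was read as fluorescence after 2 h with LiveBLAzer B/G FRET substrate at room temperature.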

A short description of experiment [9]: qHTS assay to identify small molecule phospholipidosis (PLD) inducers (AID 1259344; active = well fitted curve in the direction sought with a large enough effect; an effect the other way counts as inactive or inconclusive). In a few lines:
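Image-based: LipidTOX Red pit count/intensity per well and per cell; HepG2, 24 h compound at 37 C, PFA fixation, Hoechst counterstain.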
% is set by controls: 0 for no effect and ±100 for the full control effect.

Estrogen receptor (Homo sapiens), sequence (P03372 whole entry, looked up): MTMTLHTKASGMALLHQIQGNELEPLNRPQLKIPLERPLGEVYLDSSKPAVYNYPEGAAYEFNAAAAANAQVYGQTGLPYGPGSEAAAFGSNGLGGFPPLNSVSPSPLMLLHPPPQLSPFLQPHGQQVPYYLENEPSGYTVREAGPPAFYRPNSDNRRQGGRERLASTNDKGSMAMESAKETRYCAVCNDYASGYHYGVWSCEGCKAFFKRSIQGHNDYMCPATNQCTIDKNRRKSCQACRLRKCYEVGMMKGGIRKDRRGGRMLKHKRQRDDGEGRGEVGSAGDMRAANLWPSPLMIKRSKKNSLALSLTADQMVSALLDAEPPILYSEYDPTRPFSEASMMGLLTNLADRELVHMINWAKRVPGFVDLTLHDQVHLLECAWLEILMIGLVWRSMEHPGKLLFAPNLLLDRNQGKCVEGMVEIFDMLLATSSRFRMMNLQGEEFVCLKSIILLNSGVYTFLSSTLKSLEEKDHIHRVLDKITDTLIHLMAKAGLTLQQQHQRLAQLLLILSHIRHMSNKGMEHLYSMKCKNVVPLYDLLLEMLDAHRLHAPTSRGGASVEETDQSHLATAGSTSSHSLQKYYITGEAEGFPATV
Estrogen receptor beta (Homo sapiens), sequence (Q92731 whole entry, looked up): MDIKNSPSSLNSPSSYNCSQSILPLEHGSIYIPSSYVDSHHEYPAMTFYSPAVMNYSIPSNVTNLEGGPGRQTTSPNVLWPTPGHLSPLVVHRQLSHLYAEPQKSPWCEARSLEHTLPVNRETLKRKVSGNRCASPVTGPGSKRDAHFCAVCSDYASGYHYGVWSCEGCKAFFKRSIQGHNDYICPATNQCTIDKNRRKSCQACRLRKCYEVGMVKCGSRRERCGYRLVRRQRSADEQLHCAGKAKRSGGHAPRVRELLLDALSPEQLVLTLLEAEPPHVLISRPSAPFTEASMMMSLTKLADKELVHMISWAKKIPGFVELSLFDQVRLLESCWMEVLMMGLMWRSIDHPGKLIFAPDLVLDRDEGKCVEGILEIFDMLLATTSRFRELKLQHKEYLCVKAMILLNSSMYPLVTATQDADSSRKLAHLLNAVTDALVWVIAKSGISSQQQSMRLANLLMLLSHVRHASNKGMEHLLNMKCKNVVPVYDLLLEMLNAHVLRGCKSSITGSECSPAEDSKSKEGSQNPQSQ

For `O=C(c1ccccc1)c1cc(Cl)ccc1O`, the Potency entry in experiment [1], in [2], in experiment [3], in experiment [4] and in [5] was “inactive” throughout.
In the case of `CCOC(=O)COc1ccc(C)cc1`, the Potency result in [1], in experiment [2], in experiment [3], in experiment [6], in experiment [4] and in experiment [5] was “inactive” each time. Besides, the Potency entry in [7] and in [8] was “inactive” throughout.
Turning to `O=S(O)O`, the activity change, negative = inhibition in experiment [1] was -4.06% [at 19 µM]; in experiment [2] it was 2.9% [at 19 µM]; in experiment [7] it was 12.9% [at 19 µM]. Also, the activity change, negative = cytotoxicity in [3] is 2.88% [at 19 µM]. Moreover, the viability change, negative = cytotoxic is 2.93% [at 19 µM] in experiment [6] and 0.928% [at 19 µM] in experiment [4]. The activity change in experiment [5] is -1.4% [at 18.9 µM, stronger effect = higher value]. Further, the activation in experiment [8] is -0.957% [at 19 µM].
Consider `CC(C)=CC1CC(C)CCO1` (stereo not drawn), for which the Potency entry in experiment [1], in experiment [2], in experiment [3], in [6], in experiment [4] and in experiment [5] was “inactive” in each case. Also, the Potency result in experiment [7] and in experiment [8] was “inactive” each time.
In the case of `CC(C(O)c1ccccc1)N(C)CCOC(c1ccccc1)c1ccccc1` (stereo not drawn), the Potency result in experiment [9], in [2], in [3], in experiment [5] and in experiment [8] was “inactive” throughout. The Potency in [7] is 21.1 µM (active).
For `Cc1ccc(CCn2c3c(c4cc(Cl)ccc42)CN(C)CC3)cn1`, the Potency entry in [1], in [2], in experiment [3] and in experiment [5] was “inactive” in each case.
Turning to `O=C1OC(=O)c2cccc3cccc1c23`, the Potency result in experiment [1], in experiment [2], in [3], in experiment [4], in experiment [5] and in experiment [7] was “inactive” each time. Besides, the Potency result in [8] was “inactive”.
In the case of `CCN(CC)CCOc1ccc(C(O)(Cc2ccc(Cl)cc2)c2ccc(C)cc2)cc1` (stereo not drawn), the Potency entry in [9], in experiment [2], in experiment [3], in [5] and in [8] was “inactive” in each case. The Potency in experiment [7] is 5.96 µM (active).
Take `COc1ccccc1OCCNCC(O)COc1cccc2[nH]c3ccccc3c12` (stereo not drawn): the Potency entry in experiment [9], in [2], in experiment [3], in experiment [5] and in [8] was “inactive” each time. The Potency was 26.6 µM (active) in experiment [6] and 21.1 µM (active) in experiment [7].
Consider `CC(C)=CCCC(C)CCOC(=O)C(C)C` (stereo not drawn), for which the Potency result in experiment [1], in experiment [2], in [3], in experiment [4], in [5] and in experiment [7] was “inactive” throughout. In addition, the Potency result in experiment [8] is “inactive”.
In the case of `O=C(Nc1ccc(Cl)c(Cl)c1)c1cc(Cl)cc(Cl)c1O`, the values for the Potency in [1], in [2] and in [7] were 3.44 µM (active), 1.22 µM (active) and 3.86 µM (active), respectively. The Potency entry in experiment [3] and in [5] was “inactive” throughout.
As for `CCOC(=O)[C@@](C)(N)Cc1ccc(O)c(O)c1`, the Potency result in experiment [9], in experiment [2], in experiment [3] and in experiment [6] was “inactive” in each case.
With `COc1cc(C(=O)NS(=O)(=O)c2ccccc2C)ccc1Cc1cn(C)c2ccc(NC(=O)OC3CCCC3)cc12`, the Potency entry in experiment [9], in experiment [2], in experiment [3], in experiment [6], in [4] and in [5] was “inactive” each time. Moreover, the Potency entry in [7] and in [8] was “inactive” each time.
`C=C(c1ccc(C(=O)O)cc1)c1cc2c(cc1C)C(C)(C)CCC2(C)C`: the Potency result in [9], in [2], in experiment [3], in experiment [6], in [4] and in experiment [5] was “inactive” throughout. In addition, in experiment [7], the Potency result was “inactive”.
With `CCCCCCCOC(=O)c1ccc(O)cc1`, the Potency result in [1], in experiment [2], in experiment [3], in experiment [4], in experiment [5] and in [8] was “inactive” throughout. In experiment [7], the Potency is 43.3 µM (active).
For `Clc1ccc(C(Cn2ccnc2)OCc2ccsc2Cl)c(Cl)c1` (stereo not drawn), the Potency entry in experiment [9], in [2], in experiment [3] and in experiment [5] was “inactive” each time. In addition, in [7], the Potency was 11.9 µM (active).
`C/C=C/C=N/NC(=O)c1ccncc1`: the Potency entry in experiment [9], in [2], in experiment [3], in experiment [5], in [7] and in experiment [8] was “inactive” in each case. In addition, in experiment [4], the Potency is 26.6 µM (active).
Consider `CC(C)C(=O)OCc1ccccc1`, for which the Potency entry in [1], in experiment [2], in experiment [3], in experiment [4], in [5] and in [7] was “inactive” throughout. Further, in [8], the Potency result was “inactive”.
Consider `O=C1c2c(O)ccc(O)c2C(=O)c2c(NCCNCCO)ccc(NCCNCCO)c21`, for which the Potency entry in experiment [9], in experiment [2], in experiment [3], in experiment [5] and in experiment [8] was “inactive” each time. In addition, the results for the Potency in [6], in experiment [4] and in [7] were 21.1 µM (active), 23.7 µM (active) and 0.0473 µM (active), respectively.
With `Clc1ccccc1CN1CCc2sccc2C1`, the Potency result in experiment [9], in experiment [2], in experiment [3], in experiment [6], in experiment [4] and in experiment [5] was “inactive” throughout. Further, in experiment [7], the Potency result was “inactive”.
Turning to `NCCCCCCNCCCCCCN`, the Potency result in experiment [1], in [2], in experiment [3] and in experiment [5] was “inactive” each time.
Regarding `CN1CN(C)CN(C)C1`, the Potency result in experiment [1], in [2], in experiment [3], in experiment [4], in experiment [5] and in experiment [7] was “inactive” each time. In [8], the Potency entry was “inactive”.
For `CC(O)C#CC(C)O` (stereo not drawn), the Potency entry in experiment [1] and in experiment [5] was “inactive” each time. In addition, the values for the Potency in [6], in experiment [4] and in [7] were 53.9 µM (active), 60.5 µM (active) and 24.1 µM (active), respectively.
For `CCCCOc1ccc(C(=O)CCN2CCCCC2)cc1`, the Potency entry in experiment [9], in experiment [2], in [3], in [4], in experiment [5] and in experiment [7] was “inactive” throughout. In [8], the Potency entry was “inactive”.
Turning to `Brc1ccccc1-c1ccccc1`, the Potency entry in experiment [9], in experiment [2], in [3], in experiment [6], in [4] and in [5] was “inactive” in each case. Besides, the Potency entry in experiment [7] was “inactive”.
Turning to `CN1[C@@H]2CC[C@H]1CC(OC(=O)C(CO)c1ccccc1)C2` (stereo partly drawn), the Potency entry in [9], in [2], in experiment [3], in [6] and in experiment [4] was “inactive” each time.
With `C=CC(=O)OCC(O)COc1ccccc1` (stereo not drawn), the Potency result in experiment [1], in experiment [4], in [5], in experiment [7] and in experiment [8] was “inactive” in each case. In addition, the Potency in experiment [6] is 27.3 µM (active).
For `Oc1c(Br)cc(Br)c2cccnc12`, the Potency entry in experiment [9], in experiment [2], in experiment [3] and in [5] was “inactive” in each case. The figures for the Potency in experiment [6] and in experiment [7] were 7.5 µM (active) and 2.37 µM (active), respectively.
`O=S(=O)(O)CCCN1CCOCC1`: the Potency result in [1], in [2], in experiment [3], in experiment [4], in experiment [5] and in experiment [7] was “inactive” in each case. The Potency entry in experiment [8] was “inactive”.
Turning to `CCCCCCOc1ccc(O)cc1`, the Potency result in experiment [1], in experiment [3], in experiment [6], in experiment [5], in experiment [7] and in experiment [8] was “inactive” each time.
`NCCCC(O)(P(=O)(O)O)P(=O)(O)O`: the Potency result in experiment [9], in experiment [2], in [3], in experiment [6], in experiment [4] and in [5] was “inactive” in each case. Further, in experiment [7], the Potency result was “inactive”.
